# Measured values taken from the supplement of paper PMC12532568.
# Structures can show the parent of a compound that is named as a salt.
# Test system: Danio rerio larvae Tg(actc1b:ZsGreen-LC3), 3 dpf
# Assay: LC3 puncta relative area vs vehicle, without NH4Cl (log2 fold change); higher = more autophagosomes
# Conditions: 10 µM; treatment time 16 h; NH4Cl: none
# Description: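 Transgenic Tg(actc1b:ZsGreen-map1lc3) zebrafish larvae (2 dpf) were treated for 16 h with Tocris library compounds at 10 µM (n = 12 larvae per compound). Skeletal-muscle LC3 puncta area relative to body area was measured by high-content confocal imaging before and after 4 h of 100 mM NH4Cl (autophagic flux), normalised to vehicle (DMSO), and reported as log2 fold change.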
row,SMILES,LC3 puncta (log2)
1,COc1ccc([C@@H]2Sc3ccccc3N(CCN(C)C)C(=O)[C@@H]2OC(C)=O)cc1 [Diltiazem hydrochloride],0.112
2,CC(CCc1ccc(O)cc1)NCCc1ccc(O)c(O)c1 (stereo not given) [Dobutamine hydrochloride],-0.094
3,COCCOC(=O)C1=C(C)NC(C)=C(C(=O)OC(C)C)C1c1cccc([N+](=O)[O-])c1 (stereo not given) [Nimodipine],0.31
4,CC(C(O)c1ccc(O)cc1)N1CCC(Cc2ccccc2)CC1 (stereo not given) [Ifenprodil hemitartrate],-0.219
5,CCN(CC)CCOC(=O)C1(c2ccc([N+](=O)[O-])cc2)CCCC1 [Nitrocaramiphen hydrochloride],0.254
6,Cc1noc(NS(=O)(=O)c2ccc(N)cc2)c1C [Sulfisoxazole],0.239
7,CC(C)[C@H]1CC[C@H](C(=O)N[C@H](Cc2ccccc2)C(=O)O)CC1 [Nateglinide],0.316
8,NC(=O)c1cccc(N)c1 [3-Aminobenzamide],0.336
9,CCN(CC)CCOc1ccc(Cc2ccccc2)cc1 [DPPE fumarate],0.714
10,COc1ccc2[nH]c(-c3ccccc3)c(CCNC(C)=O)c2c1 [2-Phenylmelatonin],0.513
11,"O=C1CN(/N=C/c2ccc(-c3ccc([N+](=O)[O-])cc3)o2)C(=O)N1 [Dantrolene, sodium salt]",0.18
12,N=C(N)S/C=C\C(=O)O [ZAPA sulfate],0.0963
13,CC(C)NC[C@H](O)COc1ccc(CC(N)=O)cc1 [(S)-(-)-Atenolol],0.12
14,N[C@H]1CCN(O)C1=O,0.0498
15,CC12CC3CC(C)(C1)CC(N)(C3)C2 [Memantine hydrochloride],0.145
16,CNC(=O)c1cc2c(cn1)[nH]c1ccccc12,0.13
17,CCCCOc1cc(CC2CNC(=O)N2)ccc1OC (stereo not given),-0.122
18,CCC(C)N(C)C(=O)c1cc2ccccc2c(-c2ccccc2Cl)n1 (stereo not given),-0.0562
19,O=C1CC2(CCCC2)CC(=O)N1CCNCC1COc2ccccc2O1 (stereo not given),0.301
20,O=[N+]([O-])c1cccc2cn[nH]c12 [7-Nitroindazole],0.16

row,SMILES,LC3 puncta (log2)
1,c1ccc2oc(C3=NCCN3)cc2c1 [2-BFI hydrochloride],0.0586
2,O=C(O)C1=CCCNC1 [Guvacine hydrochloride],-0.168
3,c1ccc2nc(C3=NCCN3)cnc2c1 [BU 239 hydrochloride],-0.208
4,CN(C)CCCCSC(=N)N,0.222
5,c1ccc(N2CCN(CCCOc3ccc4c(c3)OCO4)CC2)cc1 [BP 554 maleate],0.01
6,O=S(=O)(c1cccc2cnccc12)N1CCCNCC1 [Fasudil hydrochloride],0.598
7,O=[N+]([O-])c1cc2nc(O)c(O)nc2cc1[N+](=O)[O-],0.0864
8,CC1(C(=O)O)NCCc2cc(O)c(O)cc21 (stereo not given) [Salsolinol-1-carboxylic acid],0.463
9,NC(N)=Nc1ccc(Cl)cc1 [4-Chlorophenylguanidine hydrochloride],-0.45
10,O=C(O)CC/C=C\C[C@H]1CO[C@@H](c2ccccc2Cl)O[C@H]1c1ccccc1O,-0.249
11,Nc1cc(N2CCCCC2)nc(N)[n+]1[O-] [Minoxidil],0.233
12,O=C(O)c1cc(O)c2ccc(Cl)cc2n1 [7-Chlorokynurenic acid],0.0331
13,COc1cc2nc(N3CCN(C(=O)c4ccco4)CC3)nc(N)c2cc1OC [Prazosin hydrochloride],-0.131
14,O=C1CC2(CCCC2)CC(=O)N1CCCCNCC1COc2ccccc2O1 (stereo not given),-0.00847
15,CC[C@@H]1C(=O)OC[C@@H]1Cc1cncn1C [Pilocarpine hydrochloride],0.203
16,CC#CCOC(=O)C1=CCCN(C)C1 [Arecaidine but-2-ynyl ester tosylate],0.463
17,N[C@@H](C(=O)O)c1ccc(O)c(C(=O)O)c1 [(R)-3-Carboxy-4-hydroxyphenylglycine],0.211
18,CN(C)CCCn1cc(C2=C(c3c[nH]c4ccccc34)C(=O)NC2=O)c2ccccc21,0.584
19,O=c1nc2ccccc2c2n1CC(CN1CCN(c3ccccc3)CC1)N2 (stereo not given),0.0176
20,O=C(O)c1cc(=O)c2ccccc2[nH]1 [Kynurenic acid],0.00327
